40 compounds from PubChem BioAssay (Tox21) can be followed below.

Molecules are shown by their SMILES. Inconclusive results are not listed. Entries that show only a call come without a potency. Active and inactive are the calls of the source. Calls follow the shape of the dose curve; as a rule, active = well fitted cell-killing curve with a large enough effect in the repeat runs; inconclusive = weak or mixed curves, or effect the other way; inactive = flat fitted curve, though single readings scatter.
Potency is read from the fitted curve at half-maximal effect.

This experiment in a line: qHTS assay to identify small molecule antagonists of the estrogen receptor alpha (ER-alpha) signaling pathway using the BG1 cell line in the presence of 0.1 nM 17-beta-estradiol - cell viability counter screen (AID 1259241). Also: nearly all actives have a fitted effect of over 40% in size. Conditions: VM7Luc4E2 (BG1) viability, CellTiter-Fluor protease, 22 h, 0.1 nM estradiol agonist added; series mostly up to 92.4 µM. The text has this:
National Center for Advancing Translational Sciences [NCATS]
NIH Chemical Genomics Center [NCGC]
U.S. Environmental Protection Agency [EPA]
National Institutes of Environmental Health Sciences [NIEHS]
National Toxicology Program [NTP]
U.S. Food and Drug Administration [FDA]
Estrogen receptor (ER), a member of the nuclear hormone receptor plays an important role in development, metabolic homeostasis and reproduction. Two subtypes of ER, ER-alpha and ER-beta, have similar expression patterns with some uniqueness in both types. Endocrine disrupting chemicals (EDCs) and their interactions with steroid hormone receptors like ER causes disruption of normal endocrine function. Therefore, it is important to understand the effect of environmental chemicals in ER signaling pathway. For identifying ER antagonists, VM7Luc4E2 cell line was used to screen against Tox21 compound libraries.
VM7Luc4E2 cell line (provided by Denison MS, University of California) endogenously express full-length ER-alpha and is stably transfected with a plasmid containing four estrogen responsive elements (ERE) upstream of a luciferase reporter gene. The current screening for identification of ER-alpha inhibitors against Tox21 compound libraries used lower concentration (0.1 nM) of 17beta-Estradiol as a stimulator. The cytotoxicity of the Tox21 compound libraries against VM7Luc4E2 cell line was tested by measuring live-cell protease activity using CellTiter-Fluor assay in the same wells.
Tox21 Assay Protocol Summary:
VM7Luc4E2 cells were cultured in phenol red free assay medium containing 10% charcoal stripped FBS for 5 days prior to the assay. The cells were dispensed at 4,000 cells/well in 4 uL of assay medium into white wall/solid-bottom 1536-well plates (Corning Life Sciences, Corning, NY) using a Multidrop Combi (ThermoFisher Scientific, Waltham, MA) dispenser. After the assay plates were incubated at 37C and 5% CO2 for 24 hr, 23 nL of compounds dissolved in DMSO, positive controls or DMSO only was transferred to the assay plates by a Pintool station (Kalypsys, San Diego, CA). The transfer of compounds was followed by the addition of 1 uL of 0.1 nM (final concentration) agonist (17beta-Estradiol)/assay medium using a Flying Reagent Dispenser (FRD, Aurora Discovery, San Diego, CA). The plates were incubated at 37C and 5% CO2 for 22 hr. For cytotoxicity assay, 1 uL of CellTiter-Fluor reagent (Promega Corporation, Madison, WI) was added to each well using the FRD and after 30 min incubation at 37C and 5% CO2, The fluorescence intensity was measured using ViewLux plate reader (PerkinElmer, Shelton, CT).
On the technique in general: In qHTS, concentration-response curves come from the screen itself.
Regarding `CCc1cccc(C)c1N(C(=O)CCl)[C@@H](C)COC`, the Potency entry is “inactive”.
Consider `CC(C)=CC1C(C(=O)OC(C#N)c2cccc(Oc3ccccc3)c2)C1(C)C` (stereo not given), for which the Potency entry was “inactive”.
For `CC1(C)C(C=C(Cl)Cl)C1C(=O)OC(C#N)c1ccc(F)c(Oc2ccccc2)c1` (stereo not given), the Potency entry was “inactive”.
To `CC(O)C(=O)[O][Hg][c]1ccccc1` (stereo not given) belongs 12.2 µM (active); to `C[C@@H]1CC2=CC(=O)CC[C@@H]2[C@H]2CC[C@@]3(C)[C@@H](CC[C@]3(C)O)[C@@H]21`, “inactive”.
The same measure for `CCNc1nc(NC(C)C(C)C)nc(SC)n1` (stereo not given): “inactive”; for `CCN(CC)CCc1c[nH]c2ccccc12`: “inactive”.
In the case of `O=C(NC(=O)c1ccccc1Cl)Nc1ccc(OC(F)(F)F)cc1`, the Potency entry is “inactive”.
To `CNC(C)(C)Cc1ccccc1` belongs “inactive”; to `CCN(CC)C(=O)N[C@@H]1C=C2c3cccc4[nH]cc(c34)C[C@@H]2N(C)C1`, “inactive”.
Turning to `c1cc[n+]2c(c1)-c1cccc[n+]1CC2`, the Potency is 26.6 µM (active).
Turning to `O=C(O)CCCCCCNC1c2ccccc2CCc2ccccc21`, the Potency entry is “inactive”.
The same measure for `N#Cc1c2ccccc2cc2ccccc12`: “inactive”.
In the case of `CCCCC(CC)COC(=O)c1ccccc1C(=O)OCC(CC)CCCC` (stereo not given), the Potency result was “inactive”.
To `OCC(Br)CBr` (stereo not given) belongs “inactive”; to `CC(C)N(C(=O)SC/C(Cl)=C/Cl)C(C)C`, “inactive”; to `CCC(C)Nc1c([N+](=O)[O-])cc(C(C)(C)C)cc1[N+](=O)[O-]` (stereo not given), “inactive”.
Consider `Cc1c([N+](=O)[O-])c(C)c([N+](=O)[O-])c(C(C)(C)C)c1[N+](=O)[O-]`, for which the Potency result is “inactive”.
To `C[N+]1(C)[C@@H]2CC[C@H]1CC(OC(=O)C(CO)c1ccccc1)C2` (stereo not given in full) belongs “inactive”.
Regarding `COC(=O)C(C)N(C(=O)c1ccco1)c1c(C)cccc1C` (stereo not given), the Potency result was “inactive”.
The same measure for `CCCCn1cc[n+](C)c1` (tested in a mixture with another compound): “inactive”; for `Cc1cc2c3c(c1)C(c1ccccc1)=N[C@@H](NC(=O)c1ccncc1)C(=O)N3CC2`: “inactive”; for `Cc1cc(C2CC2)nc(Nc2ccccc2)n1`: “inactive”.
For the compound `CCO/N=C(\CC)C1=C(O)CC(c2c(C)cc(C)cc2C)CC1=O` (stereo not given), the Potency result was “inactive”.
To `CC(C)[C@@H](Nc1ccc(C(F)(F)F)cc1Cl)C(=O)OC(C#N)c1cccc(Oc2ccccc2)c1` (stereo not given in full) belongs “inactive”; to `c1csc(-c2ccc(-c3cccs3)s2)c1`, “inactive”.
To `COC(=O)c1ccccc1S(=O)(=O)NC(=O)Nc1nc(C)nc(OC)n1` belongs “inactive”; to `CCC[CH2][Sn]([CH2]CCC)([CH2]CCC)[CH2]CCC`, 19.3 µM (active); to `CCCN`, “inactive”.
To `O=C1C2(Cl)C3(Cl)C4(Cl)C(Cl)(Cl)C5(Cl)C3(Cl)C1(Cl)C5(Cl)C24Cl` (stereo not given) belongs “inactive”; to `Nc1cc(Cl)ccc1Cl`, “inactive”.
Turning to `c1ccc(Nc2ccc(Nc3ccccc3)cc2)cc1`, the Potency entry was “inactive”.
As for `C#CCO`, the Potency result is “inactive”.
With `Cc1ccccc1OP(=O)(Oc1ccccc1C)Oc1ccccc1C`, the Potency entry is “inactive”.
To `Nc1nc(N)nc(Cl)n1` belongs “inactive”.
As for `O=[N+]([O-])c1cc(C(F)(F)F)c(Cl)c([N+](=O)[O-])c1Nc1ncc(C(F)(F)F)cc1Cl`, the Potency was 21.7 µM (active).
The same measure for `O=NN(CCO)CCO`: “inactive”.
As to `ClC1(Cl)C2(Cl)C3(Cl)C4(Cl)C(Cl)(Cl)C5(Cl)C3(Cl)C1(Cl)C5(Cl)C24Cl` (stereo not given), the Potency entry was “inactive”.
`CC#C[C@]1(O)CC[C@H]2[C@@H]3C[C@H](C)C4=CC(=O)CC[C@]4(C)[C@H]3CC[C@@]21C`: the Potency result was “inactive”.
Consider `ClCBr`, for which the Potency entry is “inactive”.
